Assay outcomes deposited in PubChem BioAssay by several laboratories.
eIF4E 4G PPI – eIF4E/eIF4G interaction inhibition in translation initiation; P63073+Q04637; TR-FRET eIF4E-eIF4GI(517-606) binding, 2 h; inhibition, % at 21.7 µM; actives 0.37% (n = 220,000); AID 782;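 note: 0% = full FRET control wells and 100% = background wells lacking eIF4GI fragment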
14-3-3 Bad inh – disrupts binding of bovine 14-3-3 zeta to phospho-Bad peptide; P63103; TR-FRET 14-3-3zeta/Dy647-pBad peptide displacement, 1 h; inhibition, % at 21.7 µM; actives 0.71% (n = 220,000); AID 781;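 active = inhibition above about 70%, limit read from the data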;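 note: 0% = full 14-3-3 plus peptide FRET controls and 100% = background without 14-3-3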
SUMO HTRF inh – SUMOylation inhibition | P63279 | HTRF SUMOylation assay, SAE1/SAE2 + UBC9, in vitro | inhibition, % at 35 µM | actives 0.36% (n = 290,000) | AID 2006; in the data active = inhibition above about 50%, passing the limit was not always enough
Target sequence (P63279 whole entry, looked up): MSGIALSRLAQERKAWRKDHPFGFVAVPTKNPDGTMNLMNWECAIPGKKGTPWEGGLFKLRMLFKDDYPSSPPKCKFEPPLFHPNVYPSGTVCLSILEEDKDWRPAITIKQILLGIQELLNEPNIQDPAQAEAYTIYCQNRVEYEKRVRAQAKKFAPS
p47phox inh – inhibitors of human p47phox binding; P14598; p47phox/p22phox peptide binding, fluorescence polarization, 2 h; inhibition, % at 24.7 µM; actives 0.53% (n = 220,000); AID 1274;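 note: 0% = p47phox with labelled peptide and 100% = labelled peptide alone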
Target sequence (P14598 whole entry, looked up): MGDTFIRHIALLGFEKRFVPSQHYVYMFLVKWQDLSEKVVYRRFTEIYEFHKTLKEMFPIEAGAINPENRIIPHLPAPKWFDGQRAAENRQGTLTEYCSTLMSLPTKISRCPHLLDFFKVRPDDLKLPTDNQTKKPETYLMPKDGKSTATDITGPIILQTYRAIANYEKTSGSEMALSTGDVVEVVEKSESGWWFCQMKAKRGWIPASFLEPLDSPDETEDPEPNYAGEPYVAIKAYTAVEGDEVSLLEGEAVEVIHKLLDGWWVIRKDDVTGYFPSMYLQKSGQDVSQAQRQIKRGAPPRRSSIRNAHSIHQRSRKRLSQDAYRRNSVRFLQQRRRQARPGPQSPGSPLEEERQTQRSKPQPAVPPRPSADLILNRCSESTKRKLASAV
* marks the source's active call; other numbers are inactive results; ? = inconclusive; nt = no result given; + = active, no number; [ ] = remark or other dose. In the library only some 1.3% were active in any assay of this set; here they are far more common.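 Rule for the calls, unless noted: active = inhibition above about 30% (limit read from the data); inactive = the rest.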

SMILES	eIF4E 4G PPI	14-3-3 Bad inh	SUMO HTRF inh	p47phox inh
O=C(NC1CCCCCCC1)c1ccc2c(c1)OCO2	32*	5	-12	7
Cn1c(SCC(=O)N2CCOCC2)nnc1-c1cccc(NC(=O)c2ccccc2)c1	0	12	-4	-14
CC1CCN(Cc2nc(-c3ccccc3)no2)CC1	2	76*	nt	-10
CCC(NC(=S)NCc1ccc(F)cc1)c1ccc(C(C)C)cc1 (configuration not stated)	nt	nt	-14	nt
CCC(C)[C@H](NC(=O)[C@@H]1Cc2ccccc2CN1C(=O)OC(C)(C)C)C(=O)NCC1CCC(C(=O)O)CC1 (some centres not stated)	-2	4	11	-14
CC(=O)Oc1ccc(/C=C2/SC(=S)N(Cc3ccccc3)C2=O)cc1	nt	nt	-2	nt
CC(NC(=O)OC(C)(C)C)C(=O)Oc1ccc2ccc(=O)oc2c1 (configuration not stated)	18	-2	52*	-3
O=C(Nc1ccc(O)c(-c2nc3ccccc3s2)c1)c1cc(=O)c2ccccc2o1	12	76*	26	-54
COC(=O)C1c2ccccc2-c2ccccc21	2	78*	4	10
Cc1c(NC(=O)c2ccc(-c3cccc([N+](=O)[O-])c3)o2)c(=O)n(-c2ccccc2)n1C	0	-7	4	-10
COc1ccc(OC)c(C2C(C#N)=C(N)Oc3cc(N)ccc32)c1 (configuration not stated)	-4	-14	24	-7
COc1ccccc1NC(=S)Nc1cccc2cnccc12	-4	-1	51*	3
Cc1cc(C)cc(NC(=O)/C(C#N)=C/c2cn(CC(=O)NCc3ccco3)c3ccccc23)c1	3	8	29	-19
CN(C)S(=O)(=O)c1cccc(NC(=S)Nc2cccc3cnccc23)c1	4	-3	99*	-6
CC(C(=O)c1ccccc1)n1c(N2CCOCC2)nc2c1c(=O)n(C)c(=O)n2C (configuration not stated)	0	-2	-8	55*
COCC(=O)N(C)c1nnc(-c2ccccn2)s1	4	-3	-13	-5
CCCC(=O)NC(c1ccccc1Cl)c1ccc2cccnc2c1O (configuration not stated)	nt	nt	93*	nt
Cc1cc([N+](=O)[O-])nn1CC(=O)Nc1cccc2nonc12	10	-3	42	-7
Cc1ccc(C(=O)COC(=O)c2ccc3c(c2)C(=O)N(c2cccc4ncccc24)C3=O)cc1C	-48	57	16	73*
CCCN1CCC(=NNC(=O)c2ccc(Br)o2)CC1	39*	-9	15	4
COc1cc(NC(=O)CN2CCN(Cc3ccc4c(c3)OCO4)CC2)cc(OC)c1	3	82*	-1	5
CN1CCN(Cc2nc3ccccc3c(=O)n2Cc2nc(-c3ccc([N+](=O)[O-])cc3)cs2)CC1	-2	7	8	2
CC(C)OP(C)(=O)CN1CCN(CP(C)(=O)OC(C)C)CC1 (configuration not stated)	2	31	24	-3
O=C(Cc1cccs1)N(Cc1ccco1)C1(C(=O)NC2CCCCC2)CCCCC1	4	-16	3	43*
O=C(c1ccccc1)c1coc2ccc(O)c(Cl)c12	-13	92*	-15	-5
SMILES	eIF4E 4G PPI	14-3-3 Bad inh	SUMO HTRF inh	p47phox inh
Cn1c(=O)c(NCCO)c2c3c(cccc31)C(=O)c1ccccc1-2	-3	-5	55*	-251
CN1C(=O)[C@H]2[C@@H](C3CC3)N3C(=O)CN(Cc4ccc(-c5ccccc5)cc4)C(=O)[C@@]3(C)[C@H]2C1=O	nt	nt	8	nt
COc1cccc(CC2(CO)CCN(Cc3ccc4cccc(F)c4n3)CC2)c1	4	90*	10	-29
CCOC(=O)c1cnn(Cc2cccc(Cl)c2)c1C	-3	-9	16	3
CNC(=O)/C(C#N)=C/c1cn(CC(=O)NCc2ccco2)c2ccccc12	-4	-7	9	-3
Cc1cccc(C)c1OCC(=O)N/N=C/C=C/c1ccco1	0	-19	55*	-6
Cc1cc(/C(N)=N/OC(=O)c2ccc(Cl)cc2)no1	3	70*	-19	-3
CCN1C(=O)/C(=C/C=C2/Sc3ccc4ccccc4c3N2CCO)SC1=S	-8	12	?	-91
CCN(CC)CCn1c(NCc2ccccn2)nc2ccccc21	-5	77*	8	-11
O=C(CSc1nnc(-c2cccc(S(=O)(=O)N3CCCCC3)c2)o1)c1ccc[nH]1	-13	4	21	-31
O=C1CN(C(=O)c2ccc3nc(Cc4cccc(Cl)c4)oc3c2)CCN1	nt	nt	7	nt
Nc1ccc(N(c2ccccc2)c2ccc(N)cc2)cc1	41*[fluorescence artefact?]	-20	-10	-5
COc1cccc(N2CCN(C(=O)CCC(=O)N3CCOc4ccc(C)cc43)CC2)c1	nt	nt	13	nt
CCCCCc1ccc(OCCC[n+]2ccccc2)c(CCCCC)c1	2	5	14	-4
CCOC1C(=O)NC(=O)N1Cc1ccccc1 (configuration not stated)	nt	nt	-10	nt
Cc1cccc(CN2CCN(c3nc4nonc4nc3NC3CC3)CC2=O)c1	2	-19	23	-8
Cc1ccc(Nc2nc3ccccc3nc2-n2nc(C)cc2C)cc1	52*	6	1	3
C=CCn1c(SCC(=O)Nc2ccc3c(c2)OCO3)nnc1-c1ccccc1O	0	7	-3	-7
COC1=C/C(=C/c2c(N)n3nc(-c4ccc(C)cc4)sc3nc2=O)C=CC1=O	22	72*	-8	-125
CCOC(=O)C1CCCCN1Cc1ccc(F)cc1 (configuration not stated)	1	63	0	-9
O=C(Nc1ccc(Br)cn1)c1cccc(-c2cc3ccccc3oc2=O)c1	7	69	41	37*
CCN(CC)C(=S)NC(=O)c1cc(OC)c(OC)c(OC)c1	-6	-7	1	-12
N#Cc1ccccc1Cn1c(=O)n(CCC(=O)NCc2ccco2)c(=O)c2ccccc21	6	-4	-13	-3
CC(C)(C)N1C(=O)Cc2c1nc(N)c1c(N)nc(N3CCCCC3CO)c(C#N)c21 (configuration not stated)	-12	22	100*	-4
CC(=O)OCCCNc1cc(Sc2ccc(C)cc2)c2nonc2c1[N+](=O)[O-]	2	0	27	-11
O=C(CSc1cccc[n+]1[O-])NC(=O)c1ccc(OC(F)F)cc1	2	3	17	-9
COc1ccc(-n2c(Cc3cccn3C)nnc2SCC(=O)Nc2cccc(F)c2)cc1	62*[fluorescence artefact?]	6	-6	-5
Cc1cc(F)ccc1S(=O)(=O)N1CCCOC1CNC(=O)C(=O)NCc1ccc2c(c1)OCO2 (configuration not stated)	nt	nt	22	nt
CC(C)Oc1cccc(C(=O)Nc2ccc(N3CCN(C)CC3)cc2)c1	nt	nt	-1	nt
